Structures are written as SMILES. The panel holds about 83,000 compounds, 20% with a hit somewhere; the sample as a whole holds those more often.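 How to read the values: 0–100, growth inhibition (40 = 60% inhibited); 0, no net growth; -100 to 0, cell death (-40 = 40% of starting cells died; -100 = all dead).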 A number with no mark means an inactive call. Calls of active or inactive are those of the source. How the source made its calls: active means growth percent below 10; inactive means the rest.

Assay in all cases: NCI-60 one-dose screen, 48 h (100 = growth as untreated, 0 = no growth, -100 = all killed)
Holding throughout (conditions): 10 µM unless noted

Test [1] concerns SK-MEL-2 melanoma.
Test [2] deals with EKVX NSCLC.
For test [3], the system named is SN12C renal.
Test [4] has as its system UO-31 renal.
Test [5] relates to TK-10 renal.
In test [6] the test system is ACHN renal.
In test [7] the test system is CAKI-1 renal.
Test [8] deals with A498 renal.
For test [9], the system named is CCRF-CEM leukemia.
For test [10], the system named is RPMI-8226 leukemia.
Test [11] deals with OVCAR-8 ovarian.
The subject of test [12] is OVCAR-5 ovarian.
For test [13], the system named is OVCAR-4 ovarian.
In test [14] the test system is SK-OV-3 ovarian.
In test [15] the test system is IGROV1 ovarian.
The test system of test [16] is OVCAR-3 ovarian.
In test [17] the test system is HS 578T breast.
Test [18] has as its system NCI/ADR-RES ovarian.
Test [19] relates to MOLT-4 leukemia.
The subject of test [20] is SR leukemia.

Regarding `CCCCOc1ccc(NC(=O)n2nc(N=NN(C)C)c3ccc(Cl)cc32)cc1`, the growth was 97.6% in test [1]; 102% in test [2]; 93.5% in [3]; 65.7% in test [4]; 126% in test [5]; 93.8% in test [6]. The growth in test [7] was 90.7%; in test [8], 100%; in [9], 88.9%; in [10] it was 92.7%; in [11], 105%; in test [12], 103%. Also, the growth in test [13] was 96.6%; in test [14], 86%; in test [15], 82.8%; in test [16], 104%; in test [17], 93.6%; in [18] it was 98.3%.

Consider `C=C(C)[C@@H]1CC[C@]2(CO)CC[C@]3(C)[C@H](CC[C@@H]4[C@@]5(C)C=C(C#N)C(=O)C(C)(C)[C@@H]5CC[C@]43C)[C@@H]12`, for which the growth in test [1] was 30.1%; in test [2] it was 15.4%; in [3], 8.07% (active); in [4], -8.85% (active); in test [5], 36.2%; in test [6] it was 12%. Moreover, the growth in [7] was 22.8%; in test [8] it was -0.306% (active); in test [9] it was 2.24% (active); in [10] it was -20.9% (active); in test [11], 22.2%; in test [12], 36.3%. For the same compound, the growth in [13] is 26.9%; in test [14], 37.9%; in [15], 24.1%; in test [16], -49.2% (active); in test [17] it was 29.3%; in test [18] it was 13.1%.

For the compound `c1ccc(-c2oc3ccccc3c2-c2ccccc2)cc1`, the growth in test [1] is 92.9%; in [2] it was 96.6%; in test [3], 92.2%; in [4] it was 86.4%; in test [5], 110%; in test [6], 97.3%. The growth in test [7] was 69.4%; in test [8], 89.9%; in test [9] it was 86.1%; in [19], 54.9%; in test [10] it was 107%; in test [12], 105%. Moreover, the growth was 96.7% in test [13]; 101% in [14]; 87.8% in [15]; 100% in test [16]; 110% in test [17]; 110% in [18].

With `COc1cc(/C=C/C(=O)c2cccc(-n3cc(-c4ccc(Cl)cc4)[nH]c3=O)c2)cc(OC)c1OC`, the growth in test [1] is 34.1%; in test [2], 64.7%; in test [3], 56.3%; in test [4], 52.2%; in test [5] it was 91.7%; in test [6], 67.5%. The growth in [7] is 65.6%; in test [8], 110%; in test [9], 4.15% (active); in [19] it was 26.8%; in test [10], -27.1% (active); in test [11] it was 29.3%. Besides, the growth was 76.9% in test [13], 84.8% in test [14], 13.1% in test [15] and 15.8% in test [16].

Regarding `N#Cc1c(N)nc2c(nnn2-c2cccc(Br)c2)c1N`, the growth in test [1] was 103%; in [2] it was 43.6%; in test [3] it was 93.4%; in [4], 72.8%; in test [5] it was 119%; in [6], 99%. Further, the growth in test [7] is 98.1%; in test [8] it was 105%; in test [19], 83.3%; in test [20], 83.8%; in test [10] it was 86.8%; in test [11], 93.8%. Moreover, the growth is 108% in [12]; 107% in [13]; 101% in [14]; 93.5% in test [15]; 106% in test [16]; 68.8% in test [17]. In addition, the growth in test [18] was 103%.

Turning to `CCOc1ccc(S(=O)(=O)c2ccc(C)cc2)c2c1no[n+]2[O-]`, the growth is 82.5% in test [1]; 83.9% in test [2]; 94.8% in test [3]; 83.3% in test [4]; 92.3% in test [5]; 85.6% in test [6]. The growth is 71.8% in [7]; 67.2% in test [8]; 75.7% in test [9]; 67.9% in test [10]; 90.7% in [11]; 99.1% in [12]. The growth in test [13] is 67.5%; in test [14], 77.4%; in test [16], 85.2%; in test [17] it was 78.4%; in test [18], 71.8%.

For the compound `Cc1cc(N(CCCNc2ccnc3cc(Cl)ccc23)Cc2ccccn2)nc(N2CCOCC2)n1`, the growth in [1] was 97.9%; in [2] it was 89.5%; in test [3], 95.6%; in test [4] it was 63.9%; in test [5], 110%; in test [6], 101%. Also, the growth in test [7] was 87.8%; in test [8] it was 92.5%; in [9] it was 86%; in test [10] it was 85.2%; in test [11], 81.7%; in [12], 95.8%. The growth in [13] was 82.3%; in test [14], 88.5%; in test [15], 82.2%; in test [16] it was 97.6%; in test [17], 80.9%; in [18] it was 88.6%.

On to `CS(=O)(=O)c1ccc(-c2nc3cc(Cl)ccc3n2CC(=O)NO)cc1`, for which the growth in [1] was 88.2%; in [2] it was 99.4%; in test [3], 95%; in [4] it was 82.4%; in test [5] it was 112%; in test [6] it was 93.7%. The growth in test [7] is 93.6%; in [8], 101%; in test [9] it was 93.8%; in [19], 94.2%; in [10] it was 90.9%; in test [12], 100%. The growth was 87.6% in test [13]; 96.4% in [14]; 88.4% in test [15]; 96.1% in test [16]; 93.2% in test [17]; 108% in test [18].

Turning to `Cc1cnc(Nc2ccc(OCCN3CCCC3)cc2)nc1NCc1ccco1`, the growth is 97.9% in [1]; 71.5% in [2]; 68.5% in test [3]; 47.8% in [4]; 79.4% in test [5]; 79.4% in [6]. The growth in test [7] is 62.5%; in test [8], 71.5%; in test [9] it was 72.7%; in test [10] it was 50.7%; in [11], 95.1%; in test [12], 78.1%. For the same compound, the growth in test [13] is 59.4%; in test [14], 108%; in [15], 71%; in test [16], 82.7%; in [17], 80.3%; in [18], 101%.

The values above are taken from PubChem BioAssay (NCI).
